Results filed as inconclusive are left out. Activity calls are given as the source filed them.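 How the source made its calls, unless noted: active means viability at or under a set limit in both replicates, limit being median viability minus 3 SD (cut at about 48% in these data, passing the limit was not always enough); inconclusive means at or under the limit in just one replicate; inactive means at or above the limit in both replicates.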
Key:
[1] = reducers of endogenous Her2 protein level, primary screen, SKBR3 breast tumor cells, AlphaScreen, ATP viability (AID 461;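 active means Her2 level under about 52% in both replicate screens, with viability over 70% of control, limit read from the data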;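 on Her2 level: lower value means less Her2 protein in the cells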;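 on viability: percent of carrier control wells set as 100% viability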); conditions: 18-24 h, measured here: SKBR3 viability, ATP luminescence, at 10 µM
[2] = target: Receptor tyrosine-protein kinase erbB-2 (Homo sapiens) (UniProt P04626); experiment: as above; conditions: 18-24 h, at 10 µM, stronger effect = lower value
Chain of Receptor tyrosine-protein kinase erbB-2 (Homo sapiens) (P04626 whole entry, looked up): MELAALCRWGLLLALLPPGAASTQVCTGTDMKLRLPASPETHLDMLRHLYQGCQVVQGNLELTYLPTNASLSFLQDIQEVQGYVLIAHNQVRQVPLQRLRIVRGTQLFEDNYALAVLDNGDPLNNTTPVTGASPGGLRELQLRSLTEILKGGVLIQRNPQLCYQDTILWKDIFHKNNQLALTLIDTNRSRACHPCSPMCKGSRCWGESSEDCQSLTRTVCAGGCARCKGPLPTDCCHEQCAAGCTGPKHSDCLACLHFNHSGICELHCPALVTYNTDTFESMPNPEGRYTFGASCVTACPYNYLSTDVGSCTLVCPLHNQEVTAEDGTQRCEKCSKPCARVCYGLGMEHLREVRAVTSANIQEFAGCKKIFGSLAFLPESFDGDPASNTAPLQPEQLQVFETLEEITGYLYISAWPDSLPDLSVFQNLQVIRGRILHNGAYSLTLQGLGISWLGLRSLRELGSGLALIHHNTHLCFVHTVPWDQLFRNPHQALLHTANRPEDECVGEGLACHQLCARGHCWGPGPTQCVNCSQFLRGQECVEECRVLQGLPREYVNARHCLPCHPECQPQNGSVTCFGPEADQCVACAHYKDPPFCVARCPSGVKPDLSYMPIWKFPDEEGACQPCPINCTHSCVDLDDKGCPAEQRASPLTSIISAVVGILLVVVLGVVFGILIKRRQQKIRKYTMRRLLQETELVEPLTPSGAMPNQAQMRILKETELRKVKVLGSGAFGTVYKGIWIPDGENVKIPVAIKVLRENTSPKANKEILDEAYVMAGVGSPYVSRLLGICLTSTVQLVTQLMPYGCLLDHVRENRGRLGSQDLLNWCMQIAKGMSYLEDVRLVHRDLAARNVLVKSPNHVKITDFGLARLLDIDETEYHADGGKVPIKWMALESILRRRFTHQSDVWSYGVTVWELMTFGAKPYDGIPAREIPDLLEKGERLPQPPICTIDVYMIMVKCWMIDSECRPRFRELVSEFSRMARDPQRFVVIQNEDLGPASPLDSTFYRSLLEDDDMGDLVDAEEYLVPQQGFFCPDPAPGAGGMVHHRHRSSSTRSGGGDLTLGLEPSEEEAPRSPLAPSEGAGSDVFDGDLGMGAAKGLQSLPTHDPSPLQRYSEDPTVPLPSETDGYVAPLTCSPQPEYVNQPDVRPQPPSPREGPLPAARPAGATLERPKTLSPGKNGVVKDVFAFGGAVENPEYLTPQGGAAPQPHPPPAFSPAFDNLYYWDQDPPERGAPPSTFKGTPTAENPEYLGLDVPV

[3] = SK-BR-3 cell growth inhibitors, pilot screen, 24 h, human (AID 572;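 active means viability at or below 10% of carrier control in both of two separate runs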;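 further: compound exposure lasted between 18 and 24 h rather than exactly 24 h; 100% = carrier-treated control wells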); conditions: SK-BR-3 viability, CellTiter-Glo luminescence, at 10 µM, stronger effect = lower value
[4] = HUVEC growth inhibition – cell-based, human, primary screen (AID 575;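 active means viability at or below 30% in both replicate assays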;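 further: 100% = median of untreated cell wells with 0.1% DMSO on each plate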); conditions: HUVEC proliferation, CellTiter-Glo luminescence, 72 h; at 10 µM; stronger effect = lower value
[5] = growth inhibitors of H69AR lung tumor, primary screen, human, duplicate replicates (AID 580); conditions: H69AR lung tumor cells viability, ATP luminescence, 72 h; at 10 µM; stronger effect = lower value;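 further: 100% = mean luminescence of untreated wells and 0% = no signal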
[6] = reversal of MRP1-mediated doxorubicin resistance, pilot screen, H69AR cells, doxorubicin co-treatment (AID 601;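 active means viability loss from added drug above about 55%, and viability with drug at most 40%, in both replicates, limit read from the data, passing the limit was not always enough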); conditions: CellTiter-Glo, 72 h, at 10 µM; for differential viability (reversal): stronger effect = higher value
[7] = 384-well plate pilot, post-Golgi transport modulator project, inhibition of yeast transport mutant growth (AID 636; in the data active means inhibition above about 31%); conditions: absorbance 615 nm, about 18 h, stronger effect = higher value
[8] = growth suppression of yeast trafficking mutant, preliminary HTS, modulators of trafficking downstream of Golgi apparatus project, 1536-format plate, OD 615 nm (AID 637; in the data active means inhibition above about 30%); conditions: yeast transport mutant growth, absorbance 615 nm, 18 h; stronger effect = higher value
[9] = OD615 S. cerevisiae growth inhibition, permissive medium, pilot counter-assay, permissive growth control for S. cerevisiae lifespan shortening project (AID 705;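 active means growth inhibition above 25% in both replicates, a cutoff set 3 SD above the mean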); conditions: OD615, 24 h, at 10 µM, stronger effect = higher value
[10] = Restrictive medium S. cerevisiae growth inhibition, OD615, pilot screen of yeast lifespan reduction project, restrictive growth control (AID 706;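 active means growth inhibition above a set limit, 3 SD over mean compound inhibition, in both replicates, cut at about 43% in these data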;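 further: modified DeaD lifespan yeast strain shifted to restrictive glucose medium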); conditions: OD615, 48 h, at 10 µM, stronger effect = higher value
[11] = viability gain of MRP-1-high H69AR cells under doxorubicin, pilot screen, MRP-1 activator project, CellTiter-Glo, duplicate (AID 807;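 active means viability increase at or above a cutoff of the median across tested compounds plus 3 SD, cut at about 8.5% in these data, passing the limit was not always enough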;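 further: compound pretreatment 18-22 h then 72 h combined with doxorubicin; 0% = doxorubicin alone and 100% = vehicle without doxorubicin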); conditions: H69AR viability with doxorubicin, CellTiter-Glo luminescence; at 10 µM; stronger effect = higher value
[12] = growth suppression of beta-catenin knockout HCT116, pilot screen, human colon tumor cells (AID 823;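 active means cell viability at or below a set limit in both duplicate runs, the limit being the all-compound median minus 4 SD, cut at about 23% in these data, passing the limit was not always enough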;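 further: 0% = wells killed by 20 µM Hyamine and 100% = untreated DMSO cell wells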); conditions: CellTiter-Glo, 60 h, at 10 µM, stronger effect = lower value
[13] = growth suppression of PTEN-deleted HCT116, pilot screen, cell-based, HCT116 clonal line, CellTiter-Glo (AID 824;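 active means viability at or below 27.92% in each of two runs, the all-compound median minus 4 SD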;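 further: 0% = 20 µM Hyamine control and 100% = vehicle cell control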); conditions: 60 h, at 10 µM, stronger effect = lower value
[14] = inhibitors of the yeast RAM network, pilot screen, dse1pr::URA3 reporter, 5-FOA selection (AID 869;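 active means inhibition over a set limit, the all-compound mean plus 3 SD, in both replicate runs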;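 further: 0% = DMSO wells with no growth and 100% = 10 µM 1-NA-PP1 with full growth; RAM network block rescues cells from 5-FOA so hits raise OD615 growth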); conditions: S. cerevisiae dse1pr::URA3 5-FOA growth, OD615, 2 d; at 10 µM; stronger effect = higher value; strain carries analog-sensitive mutant Cbk1 kinase
[15] = RAM signaling pathway blockade in yeast – S. cerevisiae, Pdr1DBD-CYC8 efflux-inhibited sensitized strain, primary screen (AID 1298;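 active means RAM network inhibition above 8.4% in each of two replicates, 3 SD over the compound average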;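 further: 0% = DMSO untreated cells without growth and 100% = 10 µM 1-NA-PP1 full growth; higher means more yeast growth rescued from 5-FOA killing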); conditions: S. cerevisiae cbk1-as DSE1-URA3 strain, 5-FOA growth OD615, 2 d; at 50 µM; stronger effect = higher value
[16] = H69AR cells + 2 uM doxorubicin, measured here: viability with 2 uM doxorubicin, stronger effect = lower value
[17] = H69AR cells, compound alone cytotoxicity

Row | SMILES | viability [1] | Her2 level [2] | viability [3] | viability [4] | viability [5] | differential viability (reversal) ([6]; H69AR cells + 2 uM doxorubicin) | viability [6, 16] | viability [6, 17] | inhibition [7] | inhibition [8] | growth inhibition [9] | growth inhibition [10] | viability increase [11] | viability [12] | viability [13] | inhibition [14] | RAM network inhibition [15]
1 | CCN1C(=C2C(=O)c3ccccc3C2=O)C=Cc2ccccc21 | 96.5% | 97% (inactive) | 96.5% (inactive) | 92.6% (inactive) | 93.4% (inactive) | -0.49% (inactive) | 93.9% | 93.4% | 0.64% (inactive) | -8% (inactive) | -23.3% (inactive) | -27.6% (inactive) | -1.18% (inactive) | 105% (inactive) | 95.1% (inactive) | 1.86% (inactive) | -0.72% (inactive)
2 | COc1ccc(C2CC(c3ccc(OC)cc3)n3nc(N)nc3N2)cc1 (stereo not given) | 97.5% | 98% (inactive) | 97.5% (inactive) | 88% (inactive) | 82.2% (inactive) | -2.91% (inactive) | 85.1% | 82.2% | 0.77% (inactive) | 0.17% (inactive) | 7.76% (inactive) | 16.3% (inactive) | 0.09% (inactive) | 105% (inactive) | 98.1% (inactive) | 1.62% (inactive) | 3.07% (inactive)
3 | COC(=O)c1ccccc1NC1c2ccccc2C(=O)N1c1cccnc1 (stereo not given) | 95% | 109% (inactive) | 95% (inactive) | 86.9% (inactive) | 84.7% (inactive) | -0.77% (inactive) | 85.4% | 84.7% | 1.07% (inactive) | 0.33% (inactive) | -16.1% (inactive) | 3.47% (inactive) | -0.86% (inactive) | 94.4% (inactive) | 89.8% (inactive) | -1.07% (inactive) | 4.8% (inactive)
4 | Cn1cnc2cc(NC(=O)c3ccc(Cl)cc3)ccc21 | 91.5% | 90.5% (inactive) | 91.5% (inactive) | 88.1% (inactive) | 93% (inactive) | -2.15% (inactive) | 95.2% | 93% | -4% (inactive) | -3.33% (inactive) | 0.595% (inactive) | 7.51% (inactive) | 0.08% (inactive) | 94.5% (inactive) | 96.5% (inactive) | 0.75% (inactive) | -1.41% (inactive)
5 | O=C(Nc1cccnc1)Nc1ccccn1 | 100% | 100% (inactive) | 100% (inactive) | 105% (inactive) | 96.9% (inactive) | 9.92% (inactive) | 87% | 96.9% | -1.69% (inactive) | -2.33% (inactive) | -2.38% (inactive) | -0.12% (inactive) | -0.73% (inactive) | 99.8% (inactive) | 92.9% (inactive) | 0.185% (inactive) | 0.51% (inactive)
6 | CC(C)C(C(=O)Nc1ccc2c(c1)OCCO2)N1C(=O)c2ccccc2C1=O (stereo not given) | 91% | 102% (inactive) | 91% (inactive) | 99.8% (inactive) | 104% (inactive) | 8.75% (inactive) | 94.8% | 104% | 0.77% (inactive) | -10.7% (inactive) | -11.7% (inactive) | -13.3% (inactive) | -0.14% (inactive) | 99.1% (inactive) | 97.7% (inactive) | 1.34% (inactive) | 2.58% (inactive)
7 | CCOC(=O)C(C)(C)Sc1nc2c(cnn2-c2ccc(Cl)cc2)c(=O)[nH]1 | 76% | 91% (inactive) | 76% (inactive) | 64.4% (inactive) | 81.9% (inactive) | -3.56% (inactive) | 85.4% | 81.9% | -2.05% (inactive) | 2.5% (inactive) | -5.47% (inactive) | -0.62% (inactive) | -2.17% (inactive) | 91.9% (inactive) | 78.2% (inactive) | 1.89% (inactive) | 6.14% (inactive)
8 | O=C(C1CCN(c2nnc(-n3cccc3)s2)CC1)N1CCOCC1 | 84% | 80% (inactive) | 84% (inactive) | 86.2% (inactive) | 87.5% (inactive) | 0.17% (inactive) | 87.3% | 87.5% | -5.2% (inactive) | -1.67% (inactive) | -0.63% (inactive) | -1.73% (inactive) | 0.27% (inactive) | 101% (inactive) | 96.7% (inactive) | 1.83% (inactive) | 6.37% (inactive)
9 | CCOc1ccc(N2C(=O)CC(N3CC(C)OC(C)C3)C2=O)cc1 (stereo not given) | 97% | 93% (inactive) | 97% (inactive) | 100% (inactive) | 89.2% (inactive) | -2.21% (inactive) | 91.4% | 89.2% | -3.72% (inactive) | 1.33% (inactive) | -17.2% (inactive) | -10.4% (inactive) | -1.01% (inactive) | 105% (inactive) | 98.8% (inactive) | 1.47% (inactive) | 2.33% (inactive)
10 | CCCS(=O)(=O)N1CCN(C(=O)c2cccnc2)CC1 | 97% | 98.5% (inactive) | 97% (inactive) | 93.1% (inactive) | 106% (inactive) | 5.65% (inactive) | 101% | 106% | -0.26% (inactive) | -3.77% (inactive) | -8.47% (inactive) | -15.8% (inactive) | 1.08% (inactive) | 101% (inactive) | 95.2% (inactive) | -0.345% (inactive) | 0.42% (inactive)
11 | COc1ccc(C2CC(c3cccs3)n3nc(N)nc3N2)cc1 (stereo not given) | 113% | 102% (inactive) | 113% (inactive) | 89.3% (inactive) | 91.4% (inactive) | 7.99% (inactive) | 83.4% | 91.4% | -2.4% (inactive) | -6.39% (inactive) | 2.05% (inactive) | 17% (inactive) | -1.71% (inactive) | 94.2% (inactive) | 82.2% (inactive) | 0.275% (inactive) | 8.26% (inactive)
12 | CCCCOCCCNC(=O)COc1ccccc1 | 103% | 104% (inactive) | 103% (inactive) | 102% (inactive) | 94.1% (inactive) | -2.32% (inactive) | 96.4% | 94.1% | -5.54% (inactive) | -2.46% (inactive) | -2.82% (inactive) | -5.04% (inactive) | -1.43% (inactive) | 94.5% (inactive) | 97.5% (inactive) | 0.215% (inactive) | -0.62% (inactive)
13 | CN1CCc2c(sc3c2C(=O)NC(c2cccc(OC(=O)c4cccs4)c2)N3)C1 (stereo not given) | 81.5% | 78.5% (inactive) | 81.5% (inactive) | 68% (inactive) | 85.6% (inactive) | -8.95% (inactive) | 94.6% | 85.6% | -5.07% (inactive) | 7.5% (inactive) | 8.64% (inactive) | 11.5% (inactive) | -4.85% (inactive) | 96.3% (inactive) | 93.8% (inactive) | 0.215% (inactive) | 4.47% (inactive)
14 | COC(=O)NCC(c1cccnc1)N1CCOCC1 (stereo not given) | 97% | 95.5% (inactive) | 97% (inactive) | 103% (inactive) | 95.7% (inactive) | 2.39% (inactive) | 93.3% | 95.7% | -0.64% (inactive) | -4.83% (inactive) | -1.88% (inactive) | -7.24% (inactive) | 0.99% (inactive) | 102% (inactive) | 99.6% (inactive) | 0.015% (inactive) | -0.26% (inactive)
15 | C=CCn1c(=O)n(CCOC)c(=O)c2sc3ccccc3c21 | 85% | 105% (inactive) | 85% (inactive) | 87.4% (inactive) | 86.8% (inactive) | -13.7% (inactive) | 100% | 86.8% | -0.53% (inactive) | 4.33% (inactive) | -13.3% (inactive) | -5.77% (inactive) | -4.03% (inactive) | 89.9% (inactive) | 86.7% (inactive) | 0.25% (inactive) | 1.71% (inactive)
16 | O=C(NCc1ccccc1)C1CCN(S(=O)(=O)c2cccc3cccnc23)CC1 | 96.5% | 104% (inactive) | 96.5% (inactive) | 99% (inactive) | 98.2% (inactive) | 2.76% (inactive) | 95.4% | 98.2% | 0.67% (inactive) | -2.79% (inactive) | 0.255% (inactive) | -4.87% (inactive) | -2.29% (inactive) | 99.2% (inactive) | 96.3% (inactive) | 1.52% (inactive) | -0.57% (inactive)
17 | CCCOc1ccc(N2CC(C(=O)Nc3ccc4c(c3)OCO4)CC2=O)cc1 (stereo not given) | 107% | 94% (inactive) | 107% (inactive) | 79.3% (inactive) | 86.4% (inactive) | -9.04% (inactive) | 95.4% | 86.4% | -4.13% (inactive) | -1.67% (inactive) | -11.2% (inactive) | 12.3% (inactive) | -2.44% (inactive) | 107% (inactive) | 102% (inactive) | 2.89% (inactive) | 2.77% (inactive)
18 | CCOC(=O)C1=C(C)NC(=O)NC1c1ccc(OCCO)c(OC)c1 (stereo not given) | 92.5% | 85% (inactive) | 92.5% (inactive) | 96.6% (inactive) | 92.1% (inactive) | -1.96% (inactive) | 94.1% | 92.1% | -6.08% (inactive) | -2.3% (inactive) | 1.63% (inactive) | 1.81% (inactive) | -1.65% (inactive) | 102% (inactive) | 100% (inactive) | 1.9% (inactive) | -1.29% (inactive)
19 | CN(C)CCCNC(=O)CCC1CCCCC1 | 93% | 78% (inactive) | 93% (inactive) | 101% (inactive) | 94% (inactive) | 9.09% (inactive) | 84.9% | 94% | -7.16% (inactive) | 1.17% (inactive) | -1.1% (inactive) | -3.73% (inactive) | 0.26% (inactive) | 99.5% (inactive) | 107% (inactive) | 0.2% (inactive) | 6.01% (inactive)
20 | CCOC(=O)N1CCN(C(=O)CSc2nnc(-c3cccc(Cl)c3)o2)CC1 | 82.5% | 96.5% (inactive) | 82.5% (inactive) | 86.1% (inactive) | 93.9% (inactive) | 7.46% (inactive) | 86.4% | 93.9% | 0.13% (inactive) | -2.95% (inactive) | -6.25% (inactive) | -10.5% (inactive) | -0.22% (inactive) | 105% (inactive) | 100% (inactive) | 2.61% (inactive) | 2.71% (inactive)

From PubChem BioAssay
